Screening data: PubChem BioAssay, several laboratories
EBV LMP1 NFkB – Epstein-Barr LMP1 NF-kappaB reporter inhibition; LMP1-induced NF-kappaB luciferase reporter cells, luminescence; inhibition, % at 12.5 µM; 0.69% of 350,000 active; AID 504558; in the data active = inhibition above about 41%
Peg3 prom inh – inhibitors of Peg3 promoter; HeLa PEG-Prom luciferase reporter, luminescence, overnight; AID 588405; inhibition, % at 20 µM; 1.7% of 360,000 active;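 active = inhibition of at least 50% at 20 µM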
TWEAK-Fn14 inh – inhibitors of TWEAK-Fn14 interaction signaling. 2% of 360,000 active. AID 1159606. TWEAK-stimulated Fn14 reporter cells, luciferase luminescence, 8 h. inhibition, % at 10 µM; in the data active = inhibition above about 50%
TRPM1 prom inh – MITF TRPM1 promoter inhibition in SK-MEL-5 cells; SK-MEL-5 TRPM1 promoter luciferase, 24 h; inhibition, % at 12.5 µM; 0.83% of 330,000 active; AID 488899;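 active = mean inhibition across replicates of 60% or more, whatever share of single replicates reaches that level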
HIF-2a block – inhibitors of HIF-2a. AID 624352. 0.72% of 360,000 active. inhibition, % at 18.8 µM. 786-0 RCC cells HIF-2a reporter, luciferase luminescence, overnight;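 active = inhibition of the luminescence signal of 40% or more relative to plate controls, in a single-dose primary screen at 18.75 µM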
TROY signal inh – blocks TROY-dependent signaling in reporter cells; Q293 LMP1-TROYcd NF-kB luciferase reporter, 4 h; inhibition, % at 10 µM; 0.98% of 360,000 active; AID 1347056;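 active = compounds whose plate-normalised and pattern-corrected inhibition of the luciferase reporter signal at the single screening dose is 50% or more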
Hits are given with their value; - = inactive; . = no result given. Shown are actives, neighbours in structure and some others; about 4% of the full set was active somewhere.

SMILES	EBV LMP1 NFkB	Peg3 prom inh	TWEAK-Fn14 inh	TRPM1 prom inh	HIF-2a block	TROY signal inh
Cc1cc(C)c(S(=O)(=O)N2CCCCC2)cc1N(C)S(=O)(=O)c1ccc(Cl)cc1	-	98	-	-	-	-
COc1cccc(NC(=O)Nc2ccc3c(c2)CCC3)c1	-	-	-	-	-	-
Cn1c(-c2ccccc2)cc2onc(-c3ccccc3)c2c1=O	-	-	90.8	-	-	72.7
O=c1cc(CSc2ccc(Cl)cc2)nc(-c2ccccc2)[nH]1	-	-	-	-	-	-
NNC(=O)CSc1nc(-c2ccccc2)cn1-c1ccccc1	-	-	63.0	-	-	72.3
c1ccc(-c2ccc(OCCCNC3CCCC3)cc2)cc1	-	74	-	-	-	-
COc1ccc(C(=O)NNc2ccccc2)cc1	-	-	-	-	-	-
O=C1C=C(c2cc3ccccc3s2)CCC1	51	-	-	-	-	-
CCc1ccc(OCc2nc(-c3ccccn3)no2)c(Br)c1	-	-	59.2	-	-	-
C[C@H](CO)N1C[C@H](C)[C@@H](CN(C)S(=O)(=O)c2ccccc2)Oc2c(NC(=O)Nc3ccc(C(F)(F)F)cc3)cccc2C1=O	-	-	-	-	-	-
Cc1ccc(Sc2c(O)c3ccccc3n(C)c2=O)cc1	-	-	-	-	-	-
O=C(Nc1ccc(N2CCOCC2)cc1)c1nc2ccccc2s1	-	-	-	-	-	55
O=[N+]([O-])c1c(Nc2ccccc2O)ccc2nonc12	-	-	-	-	-	-
Cc1ccc(NC(=O)c2ccc(S(=O)(=O)N3CCCCC3)cc2)nc1	-	-	-	-	-	-
c1ccc2c(c1)OCCOCCOc1ccccc1OCCOCCO2	-	-	-	-	-	-
O=C(O)CSc1nnc(NC(=O)c2ccc3c(c2)OCO3)s1	-	-	-	-	41	-
COc1ccc(S(=O)(=O)N(C)C[C@H]2Oc3ccc(NC(=O)Nc4ccc(C(F)(F)F)cc4)cc3C(=O)N([C@H](C)CO)C[C@@H]2C)cc1	-	-	58	-	-	-
COc1ccc2nc(-c3ccccn3)[nH]c2c1	-	-	-	-	-	-
CC(=O)c1ccc(S(=O)(=O)Nc2cccc(-c3ccc4nncn4n3)c2)cc1	58	-	-	-	-	-
Cc1ccc(/C(N)=N/OC(=O)c2ccc(Cl)cc2Cl)cc1	-	-	79.3	-	-	60.6
Nn1c(-c2ccc(F)cc2)nc2ccccc2c1=O	-	-	-	.	-	-
CC1(C(=O)NS(=O)(=O)Cc2cccc(Cl)c2)CCN1C(=O)CCc1cccs1 (stereo not given)	.	-	-	.	-	-
Cc1ccc(C(NC(=O)C2CCN(CCOc3ccccc3)CC2)c2ccccn2)cc1 (stereo not given)	.	-	-	.	-	-
COc1ccc(CN2C(=O)CN(S(C)(=O)=O)CC2(C)C(=O)Nc2ccc3c(c2)OCCO3)cc1OC (stereo not given)	.	.	.	.	-	.
O=C(Cc1ccccc1F)Nc1nc(-c2ccc(F)cc2)cs1	-	-	52	-	-	58
SMILES	EBV LMP1 NFkB	Peg3 prom inh	TWEAK-Fn14 inh	TRPM1 prom inh	HIF-2a block	TROY signal inh
CN(C)S(=O)(=O)Oc1cccc(C(=O)Nc2ccc(Cl)c(Cl)c2)c1	-	-	79.5	-	-	-
Cc1ccc(C)c(C(=O)NCCN(C)C)c1	-	-	-	-	-	-
COc1ccc(NC(=O)CN(C)C(=O)C(Sc2ccccc2)c2ccccc2)cc1 (stereo not given)	-	-	-	-	-	-
CC(C)Cn1c(C(C)C)nc([N+](=O)[O-])c1S(=O)(=O)c1ccc(F)cc1	-	-	50	-	-	-
O=C1CCC[C@@H]2C=C[C@H](c3ccc(Br)cc3)[C@H]3CCN1[C@@H]32	.	.	-	.	-	-
NC(=O)CC(NC(=O)Cc1cccc2ccccc12)c1ccc(NCc2ccccc2)c([N+](=O)[O-])c1 (stereo not given)	-	-	-	-	-	-
Cc1cc(C(C)(C)C)c(OC(=O)[C@@H]2OC(c3ccccc3)=C[C@H]2c2ccccc2)c(C(C)(C)C)c1	-	-	-	-	-	-
Cn1/c(=N/NC(=O)c2ccccc2Br)sc2ccccc21	48.6	-	-	-	-	-
CN(C)CCCN(Cc1cc2cc3c(cc2[nH]c1=O)OCO3)C(=S)Nc1cccc(Cl)c1	-	-	-	-	-	51
COc1cc(CN2CCC(C(=O)NC(c3ccc(F)cc3)c3ccc4ccccc4n3)CC2)cc(OC)c1 (stereo not given)	.	-	-	.	-	-
O=C1/C(=C/c2cccnc2)SC(=S)N1Cc1ccco1	43	-	-	-	-	-
CCOc1ccc(C(CC(=O)O)NC(=O)c2sc3ccccc3c2Cl)cc1 (stereo not given)	51.5	-	-	-	-	-
